# The supplement of paper PMC10681739
# How the values were obtained:
# ETS1 = target: T1, ETS1 (UniProt P14921); experiment: ETS1 binding intensity (PBM fluorescence), ETS1 alone (arbitrary fluorescence units); higher = stronger binding; conditions: ETS1 concentration 1 nM; RUNX1 concentration 0 nM
# T1 sequence: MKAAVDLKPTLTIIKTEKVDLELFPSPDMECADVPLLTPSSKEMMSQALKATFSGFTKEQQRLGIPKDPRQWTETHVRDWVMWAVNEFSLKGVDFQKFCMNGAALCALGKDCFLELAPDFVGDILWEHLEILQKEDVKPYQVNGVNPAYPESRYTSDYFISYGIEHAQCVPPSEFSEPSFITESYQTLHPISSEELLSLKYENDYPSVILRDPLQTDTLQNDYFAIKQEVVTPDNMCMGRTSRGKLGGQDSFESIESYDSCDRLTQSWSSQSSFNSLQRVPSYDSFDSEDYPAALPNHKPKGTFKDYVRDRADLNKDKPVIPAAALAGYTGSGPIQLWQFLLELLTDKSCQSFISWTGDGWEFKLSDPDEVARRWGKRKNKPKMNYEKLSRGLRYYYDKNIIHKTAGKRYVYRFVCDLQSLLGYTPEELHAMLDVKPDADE
# RUNX1 [1] = target: RUNX1 (UniProt Q01196); experiment: RUNX1 binding intensity (PBM fluorescence) in presence of ETS1, normalised to RUNX1-only experiment (arbitrary fluorescence units); higher = stronger binding; conditions: RUNX1 concentration 2 nM; ETS1 concentration 25 nM
# Experimental: (§1)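 Cooperative gcPBM on 36-bp genomic probes with neighbouring ETS1 and RUNX1 sites. Recombinant human RUNX1 (2 nM) was incubated alone or with ETS1 (25 nM) and detected with anti-RUNX1 antibody plus Alexa488 secondary. Values are medians over 4 replicate spots; the RUNX1+ETS1 data were normalised to the RUNX1-only data. The probes sit in constant array flanks that are not printed.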
# RUNX1 [2] = target: RUNX1 (UniProt Q01196); experiment: RUNX1 binding intensity (PBM fluorescence), RUNX1 alone (arbitrary fluorescence units); higher = stronger binding; conditions: RUNX1 concentration 2 nM; ETS1 concentration 0 nM
# Experimental: as §1
# 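Wherever RUNX1 binding intensity (PBM fluorescence) in presence of ETS1, normalised to RUNX1-only experiment is given: Full-length recombinant human ETS1 or RUNX1 bound to double-stranded 36-bp genomic probes on microarrays, detected by protein-specific primary antibody and Alexa488 secondary, spot fluorescence as median of four replicate spots.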
# 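Wherever RUNX1 binding intensity (PBM fluorescence), RUNX1 alone is given: Full-length recombinant human RUNX1 bound to double-stranded 36-bp genomic probes on a high-density microarray, scored as Alexa488 fluorescence per spot via anti-RUNX1 antibody, median of four replicate spots.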
# Sequence of RUNX1 (Q01196 whole entry): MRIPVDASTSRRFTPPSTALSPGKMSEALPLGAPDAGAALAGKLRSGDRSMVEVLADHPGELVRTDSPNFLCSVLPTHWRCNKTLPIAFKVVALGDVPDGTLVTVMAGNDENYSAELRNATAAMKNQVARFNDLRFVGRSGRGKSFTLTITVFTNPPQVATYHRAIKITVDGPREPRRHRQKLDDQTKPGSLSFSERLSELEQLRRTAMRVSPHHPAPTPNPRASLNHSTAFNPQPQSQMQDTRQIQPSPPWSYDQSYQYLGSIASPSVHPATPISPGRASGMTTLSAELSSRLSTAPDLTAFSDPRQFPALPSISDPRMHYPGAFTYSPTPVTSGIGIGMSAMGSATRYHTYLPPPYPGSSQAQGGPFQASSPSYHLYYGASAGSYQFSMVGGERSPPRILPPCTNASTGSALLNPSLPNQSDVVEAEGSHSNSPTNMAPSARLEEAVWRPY
Sequence,ETS1 binding intensity (ETS1),RUNX1 binding intensity (RUNX1 [1]),RUNX1 binding intensity (RUNX1 [2])
ACCTTGCCTAGAGGAAGTGGTTTTTCGAATCTGAGT,2070,1540,–
GAAGGAAGTGGAGACAGTAAGGGGAAACCACAAACC,–,1190,–
GCACACCGGAACTCACACCTGAAACCACAGAACCAA,–,5220,–
GGCGACCAGCTCCGGAAAGCGCGGTGGGGACGCGCT,–,865,–
CCCCTACTTCCCTTTTTGCTGGGCCGCAGTTTCGGT,–,2220,–
ATCTTTTGATGAGGATGTGGTTTCCAGGCAGGTGCT,836,1620,–
AAGTTGATTTCCGGGTAGTCTGTGGTTTCCTAATCA,1040,3880,1210
TAAATCGGAAACTCGCCGCTCAGCCCGCAGCCGCCG,–,808,–
TTGCTCCCGGAAGCCCCGCCCGACCGCGGCTCCTGA,999,1210,–
GAAAAATGAAGTTTCCGCAGTAACCACAACACAGCC,556,2620,–
GGCGCTAGGCTTCCGGATCGCGGTGGGCGGAGTTCA,–,1230,–
TTTGTTGTTCCGGGTGCGAGGCGGCCGCAGCTTCCA,–,1180,–
GAGGGACAGGATGCCGCCAGGAACCACAAGAGCTTC,996,1300,–
CATGGTGGTGACGCAGGATGTGGTGGTGGTGTAGAA,2600,937,707
AAACAGGAAATCACAGCAGCGTTGCGGAGTGGAGCA,1100,883,–
GCCCCTTTTTCCTGGGATGAGCGGTTAGCGGAGGGG,–,1080,–
TCTTTAAAACCCGGAAGTTCCTGTGGTTCATACGCT,8500,1940,–
ATTGCTTCCGACGCTACTCCTGCCGGGTCACCACAG,–,1020,–
TATCGACAAAAGTTCCGGCCCGCGGTAGCGGAGGGA,–,970,–
AGGCCAGACGCCTTCCGTGGTTTACGGTGAGGGTGG,–,799,–
GCCGCCGTTTCCTGATTGGTTGTGGGTGGCTACCTC,–,1660,–
TGCTTAGCGGGAAGTGCTTACACCACAAAACAAGAC,678,1750,–
CCCATTTCCGAGAGTGGCAGGGCTGGGCGCGGTGGG,–,1420,–
GGCCTCGGCCACATCCGGGTTCCACCGCAGATTCGG,1850,6490,–
TCCTATATACTTCCGTTTGCCTCGCGGTTTCTTTCT,1300,4520,–

Sequence,ETS1 binding intensity (ETS1),RUNX1 binding intensity (RUNX1 [1]),RUNX1 binding intensity (RUNX1 [2])
ACAATAACAGGAAGTGGTGGGGACTGCGGTGACCTG,4750,3340,–
TTACCCCGGCGGAACGGAGGCCTGCGGTCGCGGCGG,–,1210,–
TGCCCTGACTTCCTGGTCCTGTGGTCAAGGATGGGG,1340,2000,–
AGGTTCGTGGCAGGAAAGTTTGTGGCAGCAAAGCCT,–,1100,–
GAGTTCTCCGCTTCCTTGCGGCCGGCGGGATTAGCC,–,1030,–
AGACGGTAGGCCAGGAAACCGCAGGCCCCTGCCGGG,925,10600,–
GCATTTACGGGCAGGAAATGAAACCACAGAGTACAA,5420,3610,–
TGAGGGGCTCGCCGGGAAATGTGGTTTAGCGGCCCT,564,2000,832
CCTGACTTCCTCCTCCCCCTCCCGCCACAATTCCGC,1240,2880,–
CACCTCGGGGGTTTCCGGTCCGTGGTTAGCTCCTTC,2600,2930,–
GACACAAGACAGTTTCCGTCAGTGGTTAAGCCCTAA,–,1270,–
GTCCTCTTCCTGTCCCCCAGGTGGGCATGTGGTTTG,519,1790,988
GGGTCCTTCCGGGTTTTGTGTCGAATCTGCGGCGGC,486,1720,–
CTTTGTTACTTTGGGGAAATGTGGTTCTGCGCCACC,–,927,–
GACCACTTCCTTTCTGTGTTTTGTGGTTTCACAACT,555,9060,2430
AACTGCCTGGTGGCCGGAAACCGCTGGAGGGAGGGC,4740,1130,793
GGCGGGACTTCCGGCGTCTCCCCTCGGCGGTTGCTT,2330,1980,751
CTTAGAGTACCAGGATGTGGTTTGGCCTGGGGGTGG,1790,1800,1000
ATGAGCTATTTCCTGCCTTGTGGTCAGAGCCAGACT,1640,4330,1050
GAAGCTCCCCAAACAGGATGTGGTTAGGGAGAGGGG,8040,4090,879
TAAGTGAATTTCCTGCCCGCCTCCGCCCACAGCGTA,775,1790,809
GCCCAGGGCGGCCGGAAGTTTGCGGGGCGGGGCGGA,8880,1480,754
AAGGTGGAAAAAGGATGTGGTTCTAAGCTGGCTTCT,887,1020,735
CAGGCTCGCCACAGGGGAAGTGGTTAGGGCGGGTCC,684,890,775
CTCTGGCAGGAAGCTCTGAGGGCTAAACCACAAAAA,1110,1820,989

Sequence,ETS1 binding intensity (ETS1),RUNX1 binding intensity (RUNX1 [1]),RUNX1 binding intensity (RUNX1 [2])
CCCGGCCACTTCCGCCTATTGCGGGCGTCGGCTAGG,1440,4310,745
CAGCCTTGCCGGAAGGCAGAGTTTGTGGTCAGACCG,1090,2500,1330
TTTGAGCGGGCAGGATGTGGTGACAATGATACTGCA,4280,2370,750
GACACAAGCCTCACAGGATGTGGTCAAAGAAGGTTG,3830,3910,762
GATGCTCTAACAGGAAGTGGGTTAAGGAGCTGCACT,12200,2390,673
CTCCGCCTTTCACTTCCTAGTAACCGCCCTCCCTTG,522,2400,2190
TCTGTCGTCCCACTTCCTGCTGCGGTTTCCACCTCG,3340,21300,8620
TGGCGCTTCCTGTCGCTACCGCTGCGGCCCAGGGCC,819,1860,755
GCGCCCTCCAGGAAACGCCGCGGTTTACTGTCTGCC,1120,1910,912
TCAATGACAGGAAGTTTTTAAACCACATACGGCTAA,2780,1810,904
AGGCCTCGCTTCCTCTCCTGACCACACCCTGCAGCT,446,1800,1160
CTCAGGAATGCGGAAGTGCTCTGTGGGCACCCACCA,2970,1560,707
TTGCCATTCCAGGAAATGAGCTTACCACATTGACTG,1980,1070,798
GCGCGGCCCGGAAGGGGGTAACCGCTGAGTCTTTGA,794,1010,784
TGGGAACTTCCTGTGGAGGAGTGCATTGTGGGACTT,851,1630,686
GCAGGACTTCCTGTGTTGTGCTAACCTCAAATTACA,975,2030,859
ACACCTCAGGAAGTGGCAGAGACCACAACAAGTCAG,701,1620,816
CAACCCGGAAGCACTAACGGAGAAACCGCAACTCGG,729,12700,3460
TGGCAGAGCACATCCTGTGCGGTTTTCAGTTTTGCT,1120,5430,2600
GGAGGAAGTGACACCCACCCACTGCCCCCGCAAGGT,962,963,797
AGGACGGGCGGAAGTGGCTGCGGTGGATGGTGGGAG,4180,3180,797
AGGGAACAGGAAATGCAAAAAACCACAAGGGACAAG,2100,15800,2050
AACAGGCAAAGGACAGGATGTGGTGAGCGTCGGCCC,4150,3040,774
AATGAAGGAGGGGCAGGATGTGGTCTTGGTGAATCA,2520,1440,746
CTTTGCAGGAAGCTGGGGTTCACCCACAGCCTTGTT,749,878,729

Sequence,ETS1 binding intensity (ETS1),RUNX1 binding intensity (RUNX1 [1]),RUNX1 binding intensity (RUNX1 [2])
GAAGTGTGCTCTTCCGGTACCTGCGGTTCGTTGCGC,1770,2670,808
CCCACTGCGCCAGGATGTGGTCAGGTCGGTGACGTT,1560,3410,886
CGACAGAGGACACTTCCTTTTGCGGGTGGCGGCGAA,550,1460,697
CTGTGACACGTGCGGAAGCTGTGGTAAGTGCATCCA,1130,984,840
TGGGGACCACTGTCAGGATGTGGTCACTGGAGTCAC,1020,1540,831
GCCGATGAGGAAGTGAGGGCCAACCACACTGCTCAG,544,749,878
GTTGAGTTCCGGGGGAGGTTGAGTTCCTGCGGTCAA,397,2450,1220
CCCTGACTTTTACGGAAATAGCGGTCCAAAAGCGCC,986,1160,880
GCTCCCGGATGTTCTGGGGATCTGCGGCCGCCTGGC,1300,1320,751
GGAGGTGGGGAGGAAGTTCTGAAACCACACACATTT,749,1090,891
GCCGGTGAGGGCGGAAGTGGTAAGACTGACGTGTCC,6840,2490,709
GCCAACAGGAAGCTGGAAGCCAACCGCACTGTGTGC,1190,1670,899
TCCTAAAGCAGGAAATAGTGAGGCTACCGCAGTGTC,4180,1090,713
TCCCACTGCGACGGAAGCACAGCGGTTAAGATTGCA,821,910,792
AACTGGGCGGAAAGAACGGCTAACCGCAAGCTGCCG,429,23900,11800
CCATGCACAACAGGATGTGGTTAGACAGTCAAAATT,6700,11900,875
ACCTGTGTTCTGGCAGGATGTGGTTGACCTCAGCAG,4140,2700,755
GAGGCCGAAAGGAAGTTTGAGGTTAAGCACAAGATG,975,1060,792
AGCCTACATCCTGCACTGCTTAACCACAGCCCGCCT,509,5470,1960
GTGCTAGGACACAGGAAGCGATACCACAAAGAACAT,3200,1790,818
CAGATTCAAGGAAGTGGTGGTGGTTTGGTGTCGTTG,738,907,755
CTCTTCCGCTCAGTCATCCTCAGAGGTGGTAAGACT,496,2080,1080
GCCACACTGGCGGAAATGGTGGTTACTGTTCGAGCC,3510,1560,711
CTTAGCACTTCAGCCGGAAACCACAGCATACATTTC,3980,2310,1460
